The values below come from the supplement of paper PMC3484114.

± gives the standard deviation.

The experiment relates to OVCAR-3-derived ovarian cancer stem-like cells (spheroids). The experiment is described as follows: cell growth relative to untreated control; higher = more growth (less inhibition). The settings on record: 2.29 µM; 96 h. In a few lines: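 After trypsin dissociation, OVCAR-3 spheroid-derived stem-like cells were placed in ultra-low attachment 96-well plates at 50,000 cells/mL in stem cell medium and preincubated for 24 h. Treatment at 2.29 uM followed for 96 h at 37°C, 5% CO2, with 4 replicate wells per compound. A 4 h TOX8 resazurin fluorescence read (ex 560/em 590 nm) gave viability, from which percent growth relative to untreated wells was derived after blank subtraction and Grubbs outlier removal.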
Compound `CN(C)C(=S)SSC(=S)N(C)C` showed a cell growth of 103 ± 17%.
Then `C[n+]1ccc(-c2cc[n+](C)cc2)cc1`, with 101 ± 11%; and `CC(=O)[O][Hg][c]1c(C)c(C)c(C)c(C)c1C`, with 94.5 ± 28%; and `N[C@@H](CN(O)N=O)C(=O)O`, with 105 ± 19%.
In the case of `S=C=NCc1ccccc1`, the cell growth was 109 ± 28%.
In the case of `N#CC(NCc1cccc(CNC(C#N)c2ccccc2)c1)c1ccccc1` (stereo unspecified) it was 93.3 ± 30%; in that of `C[C@H]1CCC/C=C/[C@@H]2C[C@H](O)C[C@H]2[C@H](O)/C=C/C(=O)O1`, 15 ± 2.5%; in that of `CC(=O)OC1C(O)C(C)OC(OC2C(OC(=O)C3CCC4C(C3)OC3(CC(OC(=O)/C=C/c5ccccc5)C(C)CO3)C43CO3)OC(C)C(O)C2OC(C)=O)C1O` (stereo unspecified), 5.3 ± 3.2%.
In the case of `Cc1ccc(N=Nc2c(O)ccc3ccccc23)cc1` it was 74.1 ± 8.8%; in that of `CC1=C[C@H]2O[C@@H]3[C@H](O)[C@@H](O)[C@@](C)([C@@]2(CO)CC1)[C@]31CO1`, 36 ± 10%; in that of `NCCCNCCSP(=O)(O)O`, 99.4 ± 12%.
`CCCNC1=C(C)C(=O)C2=C(C1=O)[C@H](COC(N)=O)[C@]1(OC)[C@@H]3N[C@@H]3CN21` registered a cell growth of 60.4 ± 24%.
In the case of `CC[C@@]1(O)C[C@H](O[C@H]2C[C@H](N(C)C)[C@H](O)[C@H](C)O2)c2c(cc3c(c2O)C(=O)c2c(O)ccc(O)c2C3=O)[C@H]1C(=O)OC` it was 50.3 ± 31%; in that of `COC1=C(C)C(=O)C2=C(C1=O)C(CO)N1C(C#N)C3CC4C(C1C2N1CCOC41)N3C` (stereo unspecified), 14.9 ± 4.6%.
`CCCC/C=C/C=C/C=C/CCCCCCCC(=O)OCC(COC(=O)CCCCCCC/C=C/C1C=CC(CCCC)C(C(=O)O)C1C(=O)O)OC(=O)CCCCCCC/C=C/C=C/C=C/CCCC.OCCNCO` (stereo unspecified) gave a cell growth of 115 ± 16%.
Then `C[Si](C)(CN)CN.[Cl][Pt][Cl]`, with 137 ± 53%; and `CC12C(=O)OC(=O)C1(C)C1CCC2O1` (stereo unspecified), with 91 ± 14%.
The compound `CC1=CC23C(COC(=O)C24CO4)C(C(=O)O)=CC3C1C.NCc1ccccc1` (stereo unspecified) yielded a cell growth of 74.5 ± 29%.
For the compound `C=C1C(=O)O[C@@H]2C[C@@H](C)[C@@H]3C=CC(=O)[C@@]3(C)[C@@H](O)[C@H]12`, the cell growth was 14.5 ± 2.5%.
As to `CC[PH+](CC)CC.[Cl][Au]`, the cell growth stood at 103 ± 27%.
Compound `CC12CCC3C(CCC4CC(OC(=O)Cc5ccc(N(CCCl)CCCl)cc5)CCC43C)C1CCC(=O)N2` (stereo unspecified) gave a cell growth of 52.8 ± 15%.
In the case of `CCOC(=O)[C@H](CC(C)C)NC(=O)C(Cc1ccc(N(CCCl)CCCl)cc1)NC(C)=O` (stereo partly specified) it was 73.3 ± 40%; in that of `C=Cc1cc(OC)c2c(c1)c(=O)oc1c2cc(OC)c2c(O)ccc(C3OC(C)C(O)C(C)(O)C3O)c21` (stereo unspecified), 8.6 ± 6%.
In the case of `CC(=O)[O][Pb]([O]C(C)=O)([c]1ccccc1)[c]1ccccc1` it was 80.2 ± 14%; in that of `CC1=C(N2CC2)C(=O)c2nc3n(c2C1=O)CCC3OC(=O)CCl` (stereo unspecified), 65.2 ± 6.7%.
Then `[O-][n+]1ccccc1[S-].[O-][n+]1ccccc1[S-].[Zn+2]`, with 95.8 ± 7.8%; and `CC(O)CCC(=O)c1ccoc1` (stereo unspecified), with 99 ± 17%.
`CC(=O)O[C@H]1C[C@H](O[C@H]2[C@@H](O)C[C@H](O[C@H]3[C@@H](O)C[C@H](O[C@H]4CC[C@@]5(C)[C@H](CC[C@@H]6[C@@H]5CC[C@]5(C)[C@@H](C7=CC(=O)OC7)CC[C@]65O)C4)O[C@@H]3C)O[C@@H]2C)OC(C)[C@H]1O[C@@H]1O[C@H](CO)[C@@H](O)[C@H](O)[C@H]1O` (stereo partly specified): the cell growth worked out at 21.7 ± 8.3%.
The compound `[O-][Cl+3]([O-])([O-])[O-].c1ccc(-c2csc3c4ccccc4c4ccccc4[n+]23)cc1` came in with a cell growth of 45.5 ± 12%.
Then `c1csc(C[N+]23CN4CN(CN(C4)C2)C3)c1`, with 108 ± 17%; and `CC(=O)O[C@@H]1C[C@H]2O[C@@H]3C=C(C)CC[C@]3(C)[C@]1(C)[C@]21CO1`, with 48.5 ± 11%.
